# Bioassay records deposited in PubChem BioAssay by The Scripps Research Institute Molecular Screening Center.
# An excerpt weighted towards active compounds, which were near 2.3% of everything screened.
# CHO-K1 Ca antag = counter-screen for M1 antagonists: effect in parental CHO-K1 cells; ATP-induced calcium, Fluo-8 fluorescence; inhibition, % at 3 µM; 360,000 tested, 0.6% active;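 active = inhibition above a per-plate cutoff, the plate's mean sample inhibition plus 3 SD, cut at about 24% in these data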;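 also: 0% = DMSO plus EC80 ATP and 100% = DMSO alone without ATP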
# CHRM1 PAM = human CHRM1 positive allosteric modulation; P11229; CHO-K1 hM1, Fluo-8 calcium fluorescence, ACh EC20; 0% = ACh EC20, 100% = maximal ACh; activation, % at 3 µM; 360,000 tested, 0.088% active; AID 588819; in the data active = activation above about 19%, passing the limit was not always enough
# Target sequence (P11229 whole entry, looked up): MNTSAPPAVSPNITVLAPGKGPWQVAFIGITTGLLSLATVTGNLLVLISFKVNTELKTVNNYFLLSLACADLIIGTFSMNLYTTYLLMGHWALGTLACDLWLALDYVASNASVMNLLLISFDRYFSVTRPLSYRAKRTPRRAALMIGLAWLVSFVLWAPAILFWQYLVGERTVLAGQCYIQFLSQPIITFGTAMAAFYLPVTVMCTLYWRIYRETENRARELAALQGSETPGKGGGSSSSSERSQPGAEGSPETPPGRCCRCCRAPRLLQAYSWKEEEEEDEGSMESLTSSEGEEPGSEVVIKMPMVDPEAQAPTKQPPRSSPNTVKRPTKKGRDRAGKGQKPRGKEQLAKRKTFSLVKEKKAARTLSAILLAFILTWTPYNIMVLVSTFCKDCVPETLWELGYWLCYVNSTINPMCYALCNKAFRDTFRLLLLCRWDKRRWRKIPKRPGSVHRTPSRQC
# M1 PAM parental = counter-screen for M1 PAMs: effect in parental CHO-K1 cells. ATP EC20, Fluo-8 calcium fluorescence; 0% at ATP EC20, 100% at ATP max. activation, % at 3 µM. 360,000 tested, 0.02% active;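 active = activation above the run cutoff, the mean activation of all test compounds plus 3 SD, cut at about 40% in these data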;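 also: peak over basal fluorescence ratio in a 140 s read after ATP addition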
# M1 ag parental = M1 agonist counterscreen hit in parental CHO-K1 cells; Fluo-8 calcium fluorescence; scaled to maximal ATP response, vehicle zero; activation, % at 3 µM; 360,000 tested, 0.48% active; AID 602248; in the data active = activation above about 15%;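 also: untransfected CHO-K1 host cells lacking M1 receptor as counterscreen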
# CHRM1 antagonist = human CHRM1 antagonism; P11229; CHO-K1 hM1, Fluo-8 calcium fluorescence, ACh EC80 antagonist; inhibition, % at 3 µM; 360,000 tested, 1.3% active;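 active = percent inhibition above its own plate's cutoff, namely the mean of that plate's compound wells plus 3 SD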;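 also: peak over basal fluorescence ratio during 140 s after agonist addition; 0% = ACh EC80 plus DMSO and 100% = DMSO alone without agonist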
# M1 ag = agonists of human M1 muscarinic receptor; P11229; CHO-K1 hM1, Fluo-8 calcium fluorescence, agonist mode; 0% DMSO, 100% acetylcholine EC100; activation, % at 3 µM; 360,000 tested, 0.33% active;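 active = activation above the run's mean compound activation plus 3 SD, cut at about 16% in these data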;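 also: peak over basal fluorescence ratio within a 140 s kinetic read after compound addition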
# Numbers without * were called inactive; . = not tested or not shown.
SMILES,CHO-K1 Ca antag,CHRM1 PAM,M1 PAM parental,M1 ag parental,CHRM1 antagonist,M1 ag
COc1cc(C(=O)NCC(c2ccco2)N2CCc3ccccc3C2)cc(OC)c1OC (stereo unspecified),-1,3,-5,1,-4,-6
CC/C(CC(C)(C)c1ccccc1)=N\O,-15,7,22,0,-4,-3
CC(C)(C)c1csc(NC(=O)C2=COCCO2)n1,-9,-15,-20,0,40*,-6
Cc1ccc(N(C(=O)c2csnn2)C(C(=O)NC2CCCC2)c2cccnc2)c(C)c1 (stereo unspecified),-13,12,12,1,-11,4
Cc1c(OCc2ccccc2)cccc1OCc1ccccc1,-5,4,-10,0,-4,0
CC1(C(=O)NCCC#N)CCN1C(=O)CC(c1ccccc1)c1ccccc1 (stereo unspecified),-9,-1,13,1,-6,-3
CCCCCCN1CCN(C2CN(Cc3cn(Cc4ccccc4)nn3)S(=O)(=O)C2)CC1 (stereo unspecified),-7,.,3,0,.,.
Cc1ccc(C)c(N2CCN(C(=O)CCCOc3cc(=O)n(C)c4ccccc34)CC2)c1,15,-13,13,6,37*,2
O=C(Nc1ccc(S(=O)(=O)N2CCc3ccccc3C2)cc1)C1CCCO1 (stereo unspecified),-5,-4,3,7,5,-1
Cc1ccc2[nH]cc(C(=O)CN3CCN(c4ccccc4F)CC3)c2c1,-6,1,7,16*,-5,3
O=C(COC(=O)c1ccc(O)cc1O)Nc1cccc2ccccc12,1,1,-3,1,7,0
CCSc1nnc(NC(=O)CC)s1,-5,4,18,0,-3,16*
O=C(O)CCCNC(=O)c1ccc(NC(=O)Cc2ccc(Cl)cc2)cc1,1,0,17,3,10,-1
COc1ccc2noc3c2c1C(=O)c1ccccc1-3,26*,-26,-28,22*,22,72*
CC(C)N(CCNC(=O)c1ccc(CS(=O)(=O)c2c(Cl)cccc2Cl)o1)Cc1ccccc1,-12,-22,8,1,45*,-6
O=[N+]([O-])c1ccc2[nH]c(O)c(N=NC3CS(=O)(=O)CC3O)c2c1 (stereo unspecified),-11,9,21,1,-16,-1
Cc1ccc(N(C)C(=O)N2CCN(S(=O)(=O)c3ccc(C)cc3)CC2)cc1,-7,25*,-13,1,-15,19*
Cc1cc(OCCn2ccnc2)cc(C(C)C)c1,2,-22,-11,0,74*,-9
Cc1ccc(S(=O)(=O)/N=C2/NC(=O)/C(=C/c3cc([N+](=O)[O-])ccc3O)S2)cc1,15,-15,-21,20*,29,32*
CCOC(=O)C1=C(O)CSC1=Nc1ccccc1,8,8,1,-1,-7,-2
C=CCc1cccc(/C=N/NC(=O)c2ccccc2OC)c1O,1,-3,12,1,-2,-8
COc1ccc(C(C(=O)NC2CCCC2)N(C(=O)c2ccoc2C)c2cc(C)cc(C)c2)cc1 (stereo unspecified),3,5,1,-1,-5,-9
COCc1nc2ccccc2n1CCc1ccccc1,26*,11,-10,0,-7,1
CCOC(=O)c1ccc(NC(=O)CCc2nc(-c3ccccc3)no2)cc1,6,-10,4,6,31*,0
CC1(C)Cc2c(sc(NC(=O)C(=O)NCC3CCCO3)c2C(N)=O)CO1 (stereo unspecified),-18,9,22,2,-8,0
SMILES,CHO-K1 Ca antag,CHRM1 PAM,M1 PAM parental,M1 ag parental,CHRM1 antagonist,M1 ag
COc1ccc(CCC(=O)NCCS(=O)(=O)N2CCN(c3ccc(OC)cc3)CC2)cc1,-6,-18,4,15*,19,1
COc1ccc(N(CC(=O)NC(C)(C)C)S(=O)(=O)c2ccccc2)cc1OC,-13,9,11,1,-7,-4
CCNC(=O)c1cc2c(c(-c3cccc(-c4cccc(C(=O)N(C)C)c4)c3)n1)[C@H](CCO)N(S(=O)C(C)(C)C)C2 (stereo partly specified),3,5,13,1,-5,-10
O=C(NCC1CCCO1)C1CCC(=O)N1Cc1ccccc1Cl (stereo unspecified),25*,1,-5,0,6,0
COc1ccc(CN2C(=O)c3ccccc3C2c2nnnn2-c2ccc3c(c2)OCCO3)cc1 (stereo unspecified),2,.,-5,2,.,.
Cc1cc(N2CCN(c3cccc(C(F)(F)F)c3)CC2)n2nc(C)nc2n1,10,31*,7,0,8,-1
CC(C)C[C@@H](COCc1ccc([N+](=O)[O-])cc1)N1CCN(C(=O)c2ccc(C(F)(F)F)cc2)CCC1=O,-17,.,6,4,.,.
CC(C)(C)c1nnc(N/N=C/c2cc(Br)ccc2O)n(N)c1=O,15,-17,-4,11,35*,4
CC(NC(=O)CNC(=O)C1CCCCC1)c1ccc(S(N)(=O)=O)cc1 (stereo unspecified),-9,9,-1,0,-20,-4
O=C(COc1ccc(-c2ccccc2)cc1)NNC(=O)NC1CCCCC1,-4,-31,-6,1,33*,-14
CCCCNC(=O)C1(C)CCCCN1Cc1ccccc1-c1ccccc1 (stereo unspecified),-15,-25,15,0,31*,-7
COc1ccc(C(=O)C[n+]2ccccc2/C=N/O)cc1,9,-21,-7,0,16,-10
CCCC(=O)c1ccc(N2CCN(C(=O)c3cccs3)CC2)c(F)c1,11,-23,-11,15*,42*,-3
COc1ccc(CCNC(=O)Nc2ccccc2[N+](=O)[O-])cc1,-2,5,17,2,6,27*
CCc1ccc2c(c1)C(=O)C(=O)N2CCS(=O)(=O)c1ccccc1,-8,3,17,1,-5,-3
CCOC(=O)C1CCN(CC(C)(C)NS(=O)(=O)c2ccc(C)cc2)CC1,-15,27*,4,2,-27,-12
O=C1CCCN1c1ccc(S(=O)(=O)N2CCCCC2)cc1,-7,0,9,3,-6,-11
Cc1coc2cc3oc(=O)c(CCC(=O)NC4CC4)c(C)c3cc12,28*,-21,-16,11,31*,2
COC(=O)c1ccc(CN2CCCC(CCC(=O)NCc3ccc(C)o3)C2)cc1 (stereo unspecified),-10,-29,27,0,87*,53*
